Most compounds without a hit are left out; they make up all but 2.8% or so of the library.
NSD2 HMT inh: inhibitors of human histone methyltransferase NSD2. inhibition, % at 12.5 µM. NSD2 peptide methylation, AlphaScreen, 120 min. 310,000 tested, 0.54% active; in the data active = inhibition above about 50%
Target sequence (O96028 whole entry, looked up): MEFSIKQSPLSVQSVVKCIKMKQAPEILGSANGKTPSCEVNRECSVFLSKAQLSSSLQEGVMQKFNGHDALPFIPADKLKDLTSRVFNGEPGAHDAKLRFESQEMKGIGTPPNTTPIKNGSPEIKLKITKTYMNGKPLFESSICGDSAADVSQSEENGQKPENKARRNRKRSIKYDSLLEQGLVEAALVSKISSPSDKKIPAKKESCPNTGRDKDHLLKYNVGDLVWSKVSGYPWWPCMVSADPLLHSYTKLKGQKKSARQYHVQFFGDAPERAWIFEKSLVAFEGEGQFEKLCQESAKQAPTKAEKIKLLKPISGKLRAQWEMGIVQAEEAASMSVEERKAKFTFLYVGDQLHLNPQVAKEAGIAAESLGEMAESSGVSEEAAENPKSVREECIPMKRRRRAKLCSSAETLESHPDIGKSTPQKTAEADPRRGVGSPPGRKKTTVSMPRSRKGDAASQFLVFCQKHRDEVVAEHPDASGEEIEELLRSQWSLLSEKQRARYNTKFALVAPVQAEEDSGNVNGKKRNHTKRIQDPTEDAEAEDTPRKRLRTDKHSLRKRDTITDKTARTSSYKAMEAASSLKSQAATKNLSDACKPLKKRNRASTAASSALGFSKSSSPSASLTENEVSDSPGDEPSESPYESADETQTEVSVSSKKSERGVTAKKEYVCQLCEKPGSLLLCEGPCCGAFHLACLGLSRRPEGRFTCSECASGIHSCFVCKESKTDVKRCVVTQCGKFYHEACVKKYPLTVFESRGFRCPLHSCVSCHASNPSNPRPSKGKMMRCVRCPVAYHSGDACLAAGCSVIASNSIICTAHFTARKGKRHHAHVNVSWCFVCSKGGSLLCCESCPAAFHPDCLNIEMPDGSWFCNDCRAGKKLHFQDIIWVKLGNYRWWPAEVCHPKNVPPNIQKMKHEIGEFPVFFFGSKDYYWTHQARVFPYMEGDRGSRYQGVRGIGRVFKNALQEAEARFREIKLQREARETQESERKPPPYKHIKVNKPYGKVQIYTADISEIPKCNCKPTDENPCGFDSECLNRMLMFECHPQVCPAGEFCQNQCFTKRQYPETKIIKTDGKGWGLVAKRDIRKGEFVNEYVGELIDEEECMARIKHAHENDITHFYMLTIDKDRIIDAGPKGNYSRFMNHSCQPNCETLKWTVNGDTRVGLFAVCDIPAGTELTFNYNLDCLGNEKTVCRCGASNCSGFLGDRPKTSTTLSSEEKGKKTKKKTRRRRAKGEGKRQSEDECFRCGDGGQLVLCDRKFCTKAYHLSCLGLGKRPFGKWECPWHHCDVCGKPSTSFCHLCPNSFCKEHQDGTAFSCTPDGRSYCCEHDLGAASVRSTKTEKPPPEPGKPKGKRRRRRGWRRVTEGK
Env fusion inh: inhibitors of HIV Env-mediated cell fusion; inhibition, % at 12.3 µM; HeLa-JRFL Env/CEM21 cell fusion, luciferase; AID 651610; 360,000 tested, 1.1% active;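 active = mean replicate inhibition score of at least 50 and every replicate individually at or above 50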;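 note: 0% = plate neutral controls and 100% = maraviroc near 300 nM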
EBV LMP1 NFkB: reduces LMP1-driven NF-kappaB luciferase signal; LMP1-induced NF-kappaB luciferase reporter cells, luminescence; inhibition, % at 12.5 µM; 350,000 tested, 0.69% active; in the data active = inhibition above about 41%;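 note: 0% = neutral control wells and 100% = reference inhibitor control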
Glyco luc inh: blocks N-linked glycosylation in D54 reporter cells | D54 ERlucT glycosylation luciferase reporter, 24 h; percent of 100 nM tunicamycin response | reporter increase, % at 12.5 µM | 360,000 tested, 0.23% active | AID 588692;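 active = mean luciferase reporter signal, scaled so untreated is 0 and the glycosylation-blocking control 100, at or above a set limit in every replicate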;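 note: luciferase carries N-glycosylation sites so blocking glycosylation raises the light; 0% = median of neutral control wells and 100% = median of 100 nM tunicamycin wells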
Shn3 inh set2: inhibitors of Schnurri-3 3'UTR reporter in osteoblasts; Clone20 osteoblast Shn3 3'UTR firefly luciferase, 24 h; inhibition, % at 12.5 µM; 360,000 tested, 0.52% active;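 active = mean inhibition of at least 75% with every replicate also reaching 75%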;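 note: 0% = median of neutral control wells and 100% = pilot-screen positive control compound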
PAX8 reporter: lowers PAX8-driven luciferase in RMG-I cells | RMG-I TPO-luciferase reporter, SteadyGlo, 24 h | 360,000 tested, 1.2% active | inhibition, % at 12.6 µM;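 active = mean replicate inhibition at least 60% with every replicate also reaching 60%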;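 note: luciferase light reporting Pax8 driven TPO promoter activity; plate controls were median of neutral control wells for no effect and mitoxantrone controls for full effect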
* = called active by the depositor; i = inactive; · = not tested or not shown; ! = not active in a repeat; [ ] = dose if it differs, or a comment.

SMILES	NSD2 HMT inh	Env fusion inh	EBV LMP1 NFkB	Glyco luc inh	Shn3 inh set2	PAX8 reporter
CN(C)CCCN(C(=O)c1ccc([N+](=O)[O-])s1)c1nc2cc3c(cc2s1)OCCO3	12	-11	-12	-2	20	-22
O=C(CCCN1C(=O)/C(=C\c2cccc(Br)c2)SC1=S)Nc1cccnc1	2	1	14	-3	-1	106*
O=C(C[C@@H]1C=C[C@H](NC(=O)c2ccccc2)[C@@H](CO)O1)NCc1ccc(Oc2ccccc2)cc1	·	4[16.7 µM]	·	·	·	-22
C[C@@H]1CN([C@H](C)CO)C(=O)Cc2cc(NC(=O)Nc3cccc4ccccc34)ccc2O[C@@H]1CN(C)Cc1ccc2c(c1)OCO2	·	·	·	·	·	10
C[C@@H]1CCCCO[C@@H](CN(C)C(=O)Cc2ccccc2)[C@H](C)CN([C@@H](C)CO)C(=O)c2cc(NC(=O)Nc3ccc(C(F)(F)F)cc3)ccc2O1	·	-1[16.7 µM]	·	·	·	71*
O=C(CN1CCN(Cc2ccccc2F)C1=O)NC1CCCC1	·	-5	5	0	·	-1
CCOC(=O)CSc1nc(N)c(C#N)c(-c2cccs2)c1C#N	3	·	10	1	19	·
COCC(=O)Nc1ccc2c(c1)C(=O)N(C)[C@H]1CC[C@@H](CC(=O)NCC3CC3)O[C@@H]1CO2	·	11[16.7 µM]	·	·	·	-3
CCS(=O)(=O)c1ncc(Cl)c(C(=O)Nc2ccc(C)cc2)n1	3	17	-48	-3	82	100*
COCCNc1nc(N)c([N+](=O)[O-])c(NC2CCCCC2)n1	0	-48	-14	7	13	9
Cc1cccc(NC(=O)NC(C)CCc2ccccc2)c1 (stereo not drawn)	-2	1	-16	-2	14	-36
C[C@H]1CCCCO[C@@H](CN(C)Cc2ccc(C(F)(F)F)cc2)[C@@H](C)CN([C@@H](C)CO)C(=O)c2cc(NC(=O)c3ccccc3)ccc2O1	·	69*[16.7 µM]	·	·	·	87*
C[C@@H](Oc1ccccc1)c1nnn(Cc2ccccc2)c1-c1c([C@@H](C)Oc2ccccc2)nnn1Cc1ccccc1	·	73*	·	·	·	27
NS(=O)(=O)c1ccc(CCNc2ncnc3sccc23)cc1	-2	49*	17	-4	72	9
CCCCCC[N+](C)(C)CCSSCC[N+](C)(C)CCCCCC	2	-2	-5	0	-6	15
COc1ccc(C(=O)NC(=O)Nc2cc(C)ccn2)cc1	-4	·	68*	-24	24	·
COc1cccc(Nc2nc(N)nc(CCl)n2)c1	0	9	-20	0	·	97*
COc1ccc(-c2ccc3c(c2)S(=O)(=O)c2cccc(C(=O)NCc4ccccc4Cl)c2C3=O)cc1OC	·	33	-55	-6	-3	-15
C[C@@H]1CN([C@@H](C)CO)C(=O)Cc2cc(NC(=O)Cn3cnnn3)ccc2O[C@H]1CN(C)Cc1ccccc1	·	0[16.7 µM]	·	·	·	-13
CCOCCCNC(=O)c1ccc2c(c1)N=C(CC)c1cc(Br)ccc1S2	-1	-2	16	6	-16	91*
O=C(NC1CCCc2ccccc21)C1CCN(S(=O)(=O)c2cccc(C(F)(F)F)c2)CC1 (stereo not drawn)	0	·	-6	-3	-9	70*
CCCC#Cc1ccc2c(c1)O[C@H](CN(C)CCC)[C@@H](C)CN([C@H](C)CO)S2(=O)=O	·	20[16.7 µM]	·	·	·	·
CCNC(=O)CC1C(=O)N(C)C(=S)N1NC(=O)c1ccc(Cl)cc1 (stereo not drawn)	-1	·	-5	1	-16	·
CCCNC(=O)C[C@@H]1C[C@@H]2c3cc(NC(=O)CN(C)C)ccc3O[C@@H]2[C@@H](CO)O1	·	31[16.7 µM]	·	·	·	-8
CCOC(=O)C1=C(c2ccccc2)NC(=O)NC1c1ccc(O)c(Cl)c1 (stereo not drawn)	0	-21	-6	2	2	70*
SMILES	NSD2 HMT inh	Env fusion inh	EBV LMP1 NFkB	Glyco luc inh	Shn3 inh set2	PAX8 reporter
C[C@@H]1CN([C@@H](C)CO)C(=O)Cc2cc(NC(=O)NC3CCCCC3)ccc2O[C@@H]1CN(C)Cc1ccc(-c2ccccc2)cc1	·	19[16.7 µM]	·	·	·	102*
COc1ccc(CN(C)C[C@H]2Oc3ccc(NC(=O)Nc4ccc(C(F)(F)F)cc4)cc3CC(=O)N([C@@H](C)CO)C[C@@H]2C)cc1	·	13[16.7 µM]	·	·	·	-17
NC(=O)CC(NC(=O)Cc1ccc(Cl)cc1)c1ccc(NCC2CC2)c([N+](=O)[O-])c1 (stereo not drawn)	·	5	18	43*	-13	16
CC(C)Oc1ccc(C(=O)Nc2nnc(SCC(=O)N3CCOCC3)s2)cc1	-2	-10	70*	-15	35	70*
Cc1ccc(S(=O)(=O)Nc2ccc3c(c2)C(=O)N([C@@H](C)CO)C[C@H](C)[C@@H](CN(C)S(=O)(=O)c2ccc(Cl)cc2)OCCCC[C@@H](C)O3)cc1	·	22[16.7 µM]	·	·	·	57
O=C(NCc1cccnc1)Nc1ccc(Cl)cc1Cl	-5	57*	6	-1	-2	-6
CN1C(=O)c2cc(NS(=O)(=O)c3ccc(Cl)cc3)ccc2OC[C@H]2O[C@@H](CC(=O)N3CCc4ccccc4C3)CC[C@H]21	·	-16[16.7 µM]	·	·	·	37
O=C(NCc1cccnc1)Nc1ccc(Br)cc1Cl	-3	56*	5	0	-3	-12
COc1cc(OC)c2c(-c3cccc(-c4ccc(OC)c(OC)c4)c3)cc(=O)oc2c1	·	-57	22	6	10	-9
C[C@H](O)C#Cc1cnc2c(c1)C(=O)N([C@@H](C)CO)C[C@@H](C)[C@H](CN(C)CC1CCCC1)O2	·	21[16.7 µM]	·	·	·	10
O=C(NCc1ccc(Cl)cc1)C(=O)NCC(c1cccnc1)N1CCN(c2ccc(F)cc2)CC1 (stereo not drawn)	1	62*	-1	-1	68	22
CC(=O)Nc1ccc(OCC(O)CNC2CCCC2)cc1 (stereo not drawn)	22	1	-5	-2	-1	·
CCN(CC)S(=O)(=O)c1ccc(OC(C)C)c(NC(=O)c2c3c(nc4ccccc24)CCN(Cc2ccccc2)C3)c1	-1	59*	16	-9	36	10
Cc1ccc(S(=O)(=O)CCSC(=N)N)cc1	·	11	-6	-1	-19	69*
CCCNC(=O)Nc1ccc2c(c1)OC[C@H](C)N(C(C)=O)C[C@@H](C)[C@@H](OC)CN(C)C2=O	·	3[16.7 µM]	·	·	·	4
CC[n+]1c(/C=C/c2ccc(OC)c(OC)c2)ccc2ccccc21	3	-173	-48	-9	-108	-103
CCC(=O)N1[C@H](CO)[C@H](c2ccc(-c3ccc(F)cc3)cc2)[C@@H]1CN(C)C(C)=O	·	·	·	·	·	5
CCN(C(=O)COC(=O)c1ccc(S(=O)(=O)N2CCCc3ccccc32)cc1)C1CCS(=O)(=O)C1 (stereo not drawn)	0	7	-2	2	2	97*
CC(C)(C)n1nnnc1C(c1cccs1)N(Cc1ccccc1)Cc1cccnc1 (stereo not drawn)	·	·	-2	-7	30	·
Cn1nnnc1Sc1ncnc2scc(-c3cc4ccccc4o3)c12	·	·	62*	-21	62	90*
C[C@@H]1CCCCO[C@@H](CN(C)Cc2ccc(C(F)(F)F)cc2)[C@H](C)CN([C@@H](C)CO)C(=O)c2cc(NS(=O)(=O)c3ccccc3)ccc2O1	·	15[16.7 µM]	·	·	·	111*

Screening results: PubChem, Broad Institute
